Data taken from PubChem BioAssay.
The source made the active and inactive calls.

Key:
[1] = system: Lefty1; assay: Lefty1 binders on small-molecule microarrays, primary screen, biochemical, small-molecule microarray, 635/667 nm fluorescence (AID 1139); conditions: small-molecule microarray binding, fluorescence 635/667; higher = more signal
[2] = system: wheat germ agglutinin (Triticum aestivum), Alexa647-labelled; assay: wheat germ agglutinin binders on compound microarrays, profiling panel, artefact control for SMM control-protein annotation, biochemical, small-molecule microarray, 635/667 nm fluorescence (AID 1140); conditions: WGA-A647 binding, 635 nm fluorescence, higher = more signal;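 note: score merges 667 nm feature emission with signal to noise over triplicate slides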
[3] = molecular target: Luciferin 4-monooxygenase (Photinus pyralis) (UniProt P08659); assay: firefly luciferase enzyme inhibitors, primary screen, biochemical, luminescence, purified enzyme, 2006 set (AID 1141); conditions: SteadyGlo luminescence, 30 min, higher = more signal, called active from +8 up or from −8 down;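 note: cell-free assay with purified firefly luciferase at 100 ng per well in PBS; test concentration not given here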
[4] = system: Wnt5a (protein binding on small-molecule microarray); assay: Wnt5a binders on small-molecule microarray, primary screen, biophysical, 635/667 nm fluorescence (AID 1142); conditions: 635 nm fluorescence, higher = more signal;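 note: fluorescence read at 667 nm with signal to noise per printed feature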
[5] = cell viability in Huh7 cells, primary screen, cytotoxicity control for HCV replication inhibitor project, CellTiter-Glo luminescence, basal, 48 h (AID 1143); conditions: Huh7 HCV replicon, higher = more signal, called active from +8 up or from −8 down;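 note: Huh7 hepatoma cells carrying a hepatitis C replication reporter with no stimulus; test concentration not given here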
[6] = CREB reporter modulators without forskolin, primary screen, cell-based, PC12, CRE-LacZ reporter, unstimulated (AID 1145); conditions: no forskolin, luminescence, 4.5 h, higher = more signal, called active from +8 up or from −8 down
[7] = CREB reporter modulators under forskolin, primary screen, cell-based, PC12, CRE-LacZ reporter, forskolin-stimulated (AID 1146); conditions: luminescence, 4.5 h, higher = more signal, called active from +8 up or from −8 down;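 note: PC12 cells with 6xCRE LacZ reporter stimulated by forskolin 10 µM; beta-galactosidase reporter signal reflecting CREB driven transcription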
[8] = molecular target: Streptavidin (Streptomyces avidinii) (UniProt P22629); assay: streptavidin binders on small-molecule microarray, primary screen, artefact control for SMM compound annotation, biophysical, 635/667 nm fluorescence (AID 1147); conditions: streptavidin binding, higher = more signal;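 note: signal reflects streptavidin binding to arrayed compounds as a control protein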
[9] = small-molecule binders of probe aInhba, primary screen, biochemical, small-molecule microarray, 635/667 nm fluorescence (AID 1148); conditions: higher = more signal;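 note: score merges 667nm spot fluorescence with signal-to-noise for antibody binding to printed compounds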
[10] = molecular target: Torsin-1A (Homo sapiens) (UniProt O14656); assay: torsin A binders from cell lysate, primary screen, small-molecule microarray, wild-type, 635/667 nm (AID 1149); conditions: COS7 hTOR1A-WT lysate, 635 nm fluorescence, higher = more signal
[11] = molecular target: Torsin-1A (Homo sapiens) (UniProt O14656); assay: small-molecule binders of mutant TOR1A in lysate, primary screen, cell lysate, small-molecule microarray, COS7 lysate, 635/667 nm fluorescence (AID 1150); conditions: COS7 hTOR1A mutant lysate, 635 nm fluorescence, higher = more signal;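 note: score pools 667 nm emission and signal to noise measuring lysate protein binding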
[12] = system: Sonic hedgehog protein (Shh); assay: small-molecule binders of Shh protein, primary screen, biochemical, small-molecule microarray, 635/667 nm fluorescence (AID 1151); conditions: small-molecule microarray binding, 635 nm fluorescence; higher = more signal;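 note: Shh protein binding to compounds spotted on small-molecule microarray slides; score combines spot fluorescence intensity with signal-to-noise across triplicate slides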
[13] = E. coli DRC41 culture turbidity changes, primary screen, E. coli filamentation inducer project, strain DRC41, OD650, 48 h (AID 1152);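 note: E. coli MC1000 strain DRC41 lacking acrAB efflux pump and sulA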; conditions: E. coli DRC41 (acrAB sulA), higher = more signal, called active from +8 up or from −8 down
[14] = small-molecule binders of probe aLefty1, primary screen, biochemical, small-molecule microarray, 635/667 nm fluorescence (AID 1153); conditions: higher = more signal;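 note: score merges spot fluorescence with signal-to-noise ratio from the scanned slide images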
[15] = PSAC antagonists in infected red cells, primary screen, cell-based, P. falciparum Indochina, OD700, 1 h (AID 1154); conditions: P. falciparum Indochina infected RBC osmotic lysis, higher = more signal, called active from +8 up or from −8 down
[16] = PSAC antagonists in infected red cells, primary screen, cell-based, P. falciparum Indochina, OD700, 2 h (AID 1155);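 note: lysis reports solute entry through the parasite surface anion channel PSAC; channel blockers reduce lysis of infected cells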; conditions: P. falciparum Indochina infected erythrocytes, osmotic lysis OD700; higher = more signal, called active from +8 up or from −8 down
[17] = osmotic lysis modulators in infected erythrocytes, primary screen, PSAC antagonist project, cell-based, P. falciparum Indochina, OD700, 3 h (AID 1156); conditions: higher = more signal, called active from +8 up or from −8 down
[18] = PSAC antagonists in infected red cells, primary screen, cell-based, P. falciparum Indochina, OD700, 18 h (AID 1157); conditions: P. falciparum Indochina infected erythrocytes, osmotic lysis OD700, 18 h; higher = more signal, called active from +8 up or from −8 down
[19] = modulators of S6 phosphorylation in cells, primary screen, cell-based, A549, cytoblot, luminescence, serum-stimulated (AID 1158); conditions: A549 phospho-S6 cytoblot, 5 h, higher = more signal;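 note: serum-stimulated A549 lung adenocarcinoma cells; signal is phosphorylated S6 detected by cytoblot immunostaining with HRP secondary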
[20] = molecular target: NADPH oxidase 2 (Homo sapiens) (UniProt P04839); assay: NOX2-dependent H2O2 signal modulators, primary screen, NOX inhibitor project, cell-based, HEK293-NOX2, PMA-stimulated, Amplex Red fluorescence (AID 1159); conditions: 45 min, higher = more signal, called active from +8 up or from −8 down; note: test concentration not given here
Sequence of NADPH oxidase 2 (Homo sapiens) (P04839 whole entry, looked up): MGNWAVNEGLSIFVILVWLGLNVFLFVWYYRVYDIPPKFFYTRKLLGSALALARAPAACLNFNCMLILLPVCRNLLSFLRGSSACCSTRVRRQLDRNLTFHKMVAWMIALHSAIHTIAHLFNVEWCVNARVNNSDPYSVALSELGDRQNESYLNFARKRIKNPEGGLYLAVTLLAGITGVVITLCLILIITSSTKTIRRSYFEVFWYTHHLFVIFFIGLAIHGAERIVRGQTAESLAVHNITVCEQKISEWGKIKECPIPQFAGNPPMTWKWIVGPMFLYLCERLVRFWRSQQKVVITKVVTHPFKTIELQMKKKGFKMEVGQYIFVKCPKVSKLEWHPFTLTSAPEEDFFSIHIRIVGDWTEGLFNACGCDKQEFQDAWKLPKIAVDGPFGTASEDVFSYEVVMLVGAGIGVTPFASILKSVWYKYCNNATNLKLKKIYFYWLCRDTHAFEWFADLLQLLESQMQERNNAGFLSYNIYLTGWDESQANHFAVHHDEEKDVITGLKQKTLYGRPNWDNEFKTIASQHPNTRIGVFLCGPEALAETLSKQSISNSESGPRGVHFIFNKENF

Sequence of Torsin-1A (Homo sapiens) (O14656 whole entry, looked up): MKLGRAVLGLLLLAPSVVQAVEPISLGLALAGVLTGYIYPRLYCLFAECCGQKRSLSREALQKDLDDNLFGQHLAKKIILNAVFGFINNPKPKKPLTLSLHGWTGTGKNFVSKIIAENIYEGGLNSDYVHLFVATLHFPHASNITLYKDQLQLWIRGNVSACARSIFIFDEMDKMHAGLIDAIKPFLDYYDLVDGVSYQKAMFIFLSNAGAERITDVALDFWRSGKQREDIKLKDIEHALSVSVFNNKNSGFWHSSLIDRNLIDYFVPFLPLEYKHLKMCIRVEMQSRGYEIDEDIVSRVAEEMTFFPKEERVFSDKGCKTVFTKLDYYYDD
Sequence of Streptavidin (Streptomyces avidinii) (P22629 whole entry, looked up): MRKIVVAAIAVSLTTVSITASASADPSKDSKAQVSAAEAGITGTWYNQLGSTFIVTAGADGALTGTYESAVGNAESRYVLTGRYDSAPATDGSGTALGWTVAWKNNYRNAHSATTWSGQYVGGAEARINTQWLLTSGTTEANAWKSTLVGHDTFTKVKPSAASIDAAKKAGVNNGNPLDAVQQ
Sequence of Luciferin 4-monooxygenase (Photinus pyralis) (P08659 whole entry, looked up): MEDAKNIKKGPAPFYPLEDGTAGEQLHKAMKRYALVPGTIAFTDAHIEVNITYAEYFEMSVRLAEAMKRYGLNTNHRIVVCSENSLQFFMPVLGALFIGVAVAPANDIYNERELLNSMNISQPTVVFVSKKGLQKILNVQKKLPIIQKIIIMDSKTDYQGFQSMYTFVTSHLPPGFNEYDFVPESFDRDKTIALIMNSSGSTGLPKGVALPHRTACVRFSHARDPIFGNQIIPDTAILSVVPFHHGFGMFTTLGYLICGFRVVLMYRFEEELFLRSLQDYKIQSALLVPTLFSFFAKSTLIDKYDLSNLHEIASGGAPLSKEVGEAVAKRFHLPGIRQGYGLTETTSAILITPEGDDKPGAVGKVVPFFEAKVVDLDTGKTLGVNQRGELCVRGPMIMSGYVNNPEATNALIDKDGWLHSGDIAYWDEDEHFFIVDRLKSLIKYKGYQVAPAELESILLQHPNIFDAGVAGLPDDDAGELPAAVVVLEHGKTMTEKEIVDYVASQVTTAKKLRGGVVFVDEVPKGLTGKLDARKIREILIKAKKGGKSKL

Compound | composite z-score [1] | composite z-score [2] | z-score [3] | composite z-score [4] | z-score [5] | z-score [6] | z-score [7] | composite z-score [8] | composite z-score [9] | composite z-score [10] | composite z-score [11] | composite z-score [12] | z-score [13] | composite z-score [14] | z-score [15] | z-score [16] | z-score [17] | z-score [18] | z-score [19] | z-score [20]
COc1ccc([Si](C)(C)[C@H]2[C@H](CC(=O)N(CCO)Cc3ccccc3)O[C@@]3(C(=O)N(Cc4ccc(N5CCOC5=O)cc4)c4ccccc43)[C@@H]2C)cc1 | 1.13 | 0.455 | -1.39 (inactive) | -0.0226 | -2.42 (inactive) | 1.05 (inactive) | -0.871 (inactive) | 0.295 | 0.0111 | 0.442 | 0.0957 | 1.73 | 1.22 (inactive) | -0.123 | 25.1 (active) | 14.5 (active) | -0.084 (inactive) | 2.17 (inactive) | -0.141 | 0.815 (inactive)
CC(C)C[C@@H]1NC(=O)[C@@]23C(=O)N[C@@H](Cc4ccccc4)C2[C@H](C)[C@@]2(C)O[C@H]2C3/C=C/C/C=C\CNC(=O)[C@H](Cc2ccccc2)NC1=O (stereo not given in full) | 0.321 | 0.994 | -0.755 (inactive) | -0.108 | -4.13 (inactive) | 4.56 (inactive) | -2.06 (inactive) | -0.198 | -0.082 | 0.305 | 0.384 | 0.46 | 1.76 (inactive) | -0.147 | 1.53 (inactive) | -0.0735 (inactive) | 0.966 (inactive) | 0.256 (inactive) | 0.497 | -0.188 (inactive)
CCN(CC)c1ccc(N2CC=CC34O[C@@H]5C=CCOC(=O)[C@@H]5[C@H]3C(=O)N(C(C)CO)[C@@H]4C2=O)cc1 (stereo not given in full) | -1.65 | -1.07 | -0.822 (inactive) | -0.701 | -0.269 (inactive) | 0.195 (inactive) | 0.188 (inactive) | -1.27 | -0.123 | -1.08 | -0.641 | -0.903 | 1.55 (inactive) | 0.121 | 0.0295 (inactive) | 0.447 (inactive) | 0.976 (inactive) | 0.255 (inactive) | -0.153 | 0.126 (inactive)
COc1ccc([Si](C)(C)[C@H]2[C@H](CC(=O)N(CCO)Cc3ccccc3)O[C@@]3(C(=O)N(Cc4ccc(N5CCC5=O)cc4)c4ccccc43)[C@@H]2C)cc1 | -0.143 | 0.429 | -1.23 (inactive) | -0.161 | -2.68 (inactive) | 1.82 (inactive) | -0.316 (inactive) | -0.161 | -0.128 | 0.162 | 0.294 | 0.407 | 1.33 (inactive) | -0.188 | 27.1 (active) | 21.7 (active) | 0.241 (inactive) | 2.17 (inactive) | 1.39 | 0.946 (inactive)
Cc1ccc(N2C(=O)c3ccccc3[C@](C)(C(=O)NC3CC3)[C@@H]2c2ccc(CO)cc2)nc1 | -0.105 | 0.618 | -1.5 (inactive) | 0.119 | 0.0401 (inactive) | -0.619 (inactive) | -0.732 (inactive) | -0.468 | 0.0053 | 0.141 | 1.06 | 0.496 | 1.3 (inactive) | -0.0162 | 0.262 (inactive) | -0.236 (inactive) | 0.151 (inactive) | -0.0411 (inactive) | 0.199 | -0.712 (inactive)
[N-]=[N+]=NCc1ccccc1C[C@@]1(C(=O)NCc2ccccc2)N=C(c2ccc(OCCCO)cc2)O[C@@H]1c1ccccc1 | -0.698 | 1 | -1.15 (inactive) | 0.238 | -5.27 (inactive) | 0.596 (inactive) | -0.942 (inactive) | 0.229 | -0.025 | 0.0526 | 1.48 | -0.353 | 1.75 (inactive) | 0.277 | 21 (active) | 5.58 (inactive) | 1.81 (inactive) | -0.217 (inactive) | 0.969 | 1.2 (inactive)
COCCCNC(=O)[C@@]1(C)c2ccccc2C(=O)N(Cc2cc(F)cc(C(F)(F)F)c2)[C@H]1c1ccc(CO)cc1 | -1.73 | -1.26 | -1.13 (inactive) | -0.0509 | -0.914 (inactive) | -0.0512 (inactive) | -0.883 (inactive) | -0.624 | -0.38 | 0.891 | -0.439 | -1.16 | 1.7 (inactive) | -0.279 | 1.13 (inactive) | 0.459 (inactive) | 0.0539 (inactive) | 0.0567 (inactive) | 0.0396 | 0.184 (inactive)
CC(C)CNC(=O)[C@@H]1c2ccccc2C(=O)N(Cc2ccc(OC(F)(F)F)cc2)[C@H]1c1ccc(CO)cc1 | 1.52 | 0.75 | -1.25 (inactive) | 0.314 | -2.27 (inactive) | -0.646 (inactive) | -1.28 (inactive) | 0.941 | 0.25 | 0.864 | 0.72 | 2.02 | 3.99 (inactive) | 0.315 | 2.06 (inactive) | -0.18 (inactive) | 0.209 (inactive) | -0.657 (inactive) | 1.69 | -1.43 (inactive)
